PubChem BioAssay (NCATS)
Values joined by “and” are separate entries in the source; they are usually repeats but may differ in a detail not shown here. Equal values may be shown once. Inconclusive results are not listed. Where a call stands in place of a potency, no number is given. Active and inactive are the calls of the source. The call rests on the fitted dose curve; in most records, active means well fitted curve in the direction sought with a large enough effect; inconclusive means small, poorly fitted or top-dose-only effect, or another doubt; inactive means no such curve, though single readings can be large; an effect the other way counts as inactive or inconclusive.

Assays:
[1] = qHTS of pediatric cancer cell lines to identify multiple opportunities for drug repurposing: Confirmatory screen for BT-37 cells (AID 1347117); further: nearly all actives have a fitted effect of over 55% in size; further: potency means the concentration at half of the fitted maximal effect
Outline: (§1)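 Viability after 48 h compound treatment at 37C, 500-1,000 cells/well, read as ATP luminescence with CellTiter-Glo. Primary screens used 11-point (MIPE, 0.78 nM-46 µM) or 8-point (NPC, 0.59 nM-46 µM) final concentrations; follow-up screens used 11-point dilutions.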

[2] = qHTS of pediatric cancer cell lines to identify multiple opportunities for drug repurposing: Confirmatory screen for TC32 cells (AID 1347118);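 further: cells exposed to compound for 48 h before the read; nearly all actives have a fitted effect of over 65% in size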; further: potency means the concentration at half of the fitted maximal effect
Outline: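 qHTS, TC32, 48 h drug treatment, CellTiter-Glo luminescence as a proxy for metabolically active cells; primary top concentration 46 µM (MIPE 11-pt, NPC 8-pt); confirmatory 11-pt.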

[3] = qHTS of pediatric cancer cell lines to identify multiple opportunities for drug repurposing: Confirmatory screen for MG 63 (6-TG R) cells (AID 1347119); further: nearly all actives have a fitted effect of over 55% in size; further: potency means the concentration at half of the fitted maximal effect
Outline: as §1

[4] = qHTS of pediatric cancer cell lines to identify multiple opportunities for drug repurposing: Confirmatory screen for control Hh wild type fibroblast cells (AID 1347121); further: nearly all actives have a fitted effect of over 70% in size; further: potency means the concentration at half of the fitted maximal effect
Outline: as §1

[5] = qHTS of pediatric cancer cell lines to identify multiple opportunities for drug repurposing: Confirmatory screen for U-2 OS cells (AID 1347122); further: nearly all actives have a fitted effect of over 65% in size; further: potency means the concentration at half of the fitted maximal effect
Outline: as §1

[6] = qHTS of pediatric cancer cell lines to identify multiple opportunities for drug repurposing: Confirmatory screen for Rh18 cells (AID 1347125); further: nearly all actives have a fitted effect of over 55% in size; further: potency means the concentration at half of the fitted maximal effect
Outline: as §1

[7] = qHTS of pediatric cancer cell lines to identify multiple opportunities for drug repurposing: Confirmatory screen for Rh30 cells (AID 1347126); further: nearly all actives have a fitted effect of over 55% in size; further: potency means the concentration at half of the fitted maximal effect
Outline: as §1

[8] = qHTS of pediatric cancer cell lines to identify multiple opportunities for drug repurposing: Confirmatory screen for OHS-50 cells (AID 1347128); further: potency means the concentration at half of the fitted maximal effect
Outline: as §1

[9] = qHTS of pediatric cancer cell lines to identify multiple opportunities for drug repurposing: Confirmatory screen for SK-N-SH cells (AID 1347129);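 further: cells exposed to compound for 48 h before viability read; nearly all actives have a fitted effect of over 60% in size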; further: potency means the concentration at half of the fitted maximal effect
Outline: as §1

[10] = test system: Zika virus NS2B-NS3 protease; assay: Primary screen GU AMC qHTS for Zika virus inhibitors (AID 1347154); further: nearly all actives have a fitted effect of over 70% in size; further: potency means the concentration at half of the fitted maximal effect
Outline: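 Unlinked Zika NS2B hydrophilic domain–NS3 protease complex at 25 nM in 10 mM Tris-HCl pH 8.0, 0.01% Tween 20, with an AMC peptide substrate. Fluorescence change (340/450 nm) over 15 min at room temperature, normalized to controls, fitted to 4-parameter Hill.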

[11] = qHTS of pediatric cancer cell lines to identify multiple opportunities for drug repurposing: Confirmatory screen for SJ-GBM2 cells (AID 1347116); further: nearly all actives have a fitted effect of over 60% in size; further: potency means the concentration at half of the fitted maximal effect
Outline: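 Viability measured as metabolically active cells via CellTiter-Glo luminescence following 48 hours of compound exposure, 11-point dilutions in confirmatory testing. 500-1,000 cells/well plated 5 hours before dosing; controls were DMSO and 2.3 µM bortezomib.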

[12] = qHTS of pediatric cancer cell lines to identify multiple opportunities for drug repurposing: Confirmatory screen for Saos-2 cells (AID 1347127); further: nearly all actives have a fitted effect of over 60% in size; further: potency means the concentration at half of the fitted maximal effect
Outline: as §1

Furin (Homo sapiens) = Furin (Homo sapiens) (UniProt P09958); assay: Furin counterscreen qHTS for Zika virus inhibitors (AID 1347149);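 further: purified recombinant full-length human furin enzyme at 5 nM; fluorescence gain from furin cutting a BOC-RVRR-AMC peptide substrate over 15 min; top concentration of the series differs between compounds; nearly all actives have a fitted effect of over 70% in size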
Outline: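 Fluorogenic cleavage of BOC-RVRR-AMC (2 microM final, Km ~15 µM) was monitored (ex 340, em 450 nm) at 37C after 15 min RT preincubation of 5 nM furin with compounds in HEPES pH 7.0 buffer with CaCl2 and Triton X-100. Percent inhibition was fitted to a 4-parameter Hill curve.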

[13] = test system: Zika virus NS2B-NS3 protease (unlinked); assay: Optimization of GU AMC qHTS for Zika virus inhibitors: Unlinked NS2B-NS3 protease assay (AID 1347151); further: nearly all actives have a fitted effect of over 80% in size; further: potency means the concentration at half of the fitted maximal effect
Outline: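 In this qHTS, compounds acted on 25 nM unlinked Zika NS2B–NS3 in pH 8.0 Tris/Tween buffer. Cleavage of an AMC peptide ran 15 min at room temperature, to about 20% conversion.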

[14] = test system: Zika virus NS2B-NS3 protease (unlinked complex); assay: Primary screen GU Rhodamine qHTS for Zika virus inhibitors: Unlinked NS2B-NS3 protease assay (AID 1347159); further: nearly all actives have a fitted effect of over 60% in size
Outline: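 A qHTS format was used, with compound concentrations ranging up to 114 microM. Each compound was preincubated with 25 nM NS2B-NS3 protease, and the substrate was then added at 1.5 microM. Curves were fitted with a 4-parameter Hill model.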

[15] = molecular target: N-terminal Xaa-Pro-Lys N-methyltransferase 1 (Homo sapiens) (UniProt Q9BV86); assay: qHTS Assay for Inhibitors of N-terminal methyltransferase 1 (NTMT1): LOPAC validation of the NTMT1 SAHH-coupled ThioGlo3 Assay (AID 1347143);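 further: SAH from peptide methylation measured as thiol fluorescence via SAHH coupling and ThioGlo3; nearly all actives have a fitted effect of over 70% in size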
Outline: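 Recombinant human NTMT1 (125nM) was pre-incubated 1 min at room temperature with compounds over a concentration range, then a mix of 100uM SAM, 10uM SAHH and 15uM ThioGlo3 (concentrations in added reagent) was added. ThioGlo3 fluorescence (ex 340/em 450nm) after 30 min was normalized to the initial reading.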

Furin (Homo sapiens), sequence (P09958 whole entry, looked up): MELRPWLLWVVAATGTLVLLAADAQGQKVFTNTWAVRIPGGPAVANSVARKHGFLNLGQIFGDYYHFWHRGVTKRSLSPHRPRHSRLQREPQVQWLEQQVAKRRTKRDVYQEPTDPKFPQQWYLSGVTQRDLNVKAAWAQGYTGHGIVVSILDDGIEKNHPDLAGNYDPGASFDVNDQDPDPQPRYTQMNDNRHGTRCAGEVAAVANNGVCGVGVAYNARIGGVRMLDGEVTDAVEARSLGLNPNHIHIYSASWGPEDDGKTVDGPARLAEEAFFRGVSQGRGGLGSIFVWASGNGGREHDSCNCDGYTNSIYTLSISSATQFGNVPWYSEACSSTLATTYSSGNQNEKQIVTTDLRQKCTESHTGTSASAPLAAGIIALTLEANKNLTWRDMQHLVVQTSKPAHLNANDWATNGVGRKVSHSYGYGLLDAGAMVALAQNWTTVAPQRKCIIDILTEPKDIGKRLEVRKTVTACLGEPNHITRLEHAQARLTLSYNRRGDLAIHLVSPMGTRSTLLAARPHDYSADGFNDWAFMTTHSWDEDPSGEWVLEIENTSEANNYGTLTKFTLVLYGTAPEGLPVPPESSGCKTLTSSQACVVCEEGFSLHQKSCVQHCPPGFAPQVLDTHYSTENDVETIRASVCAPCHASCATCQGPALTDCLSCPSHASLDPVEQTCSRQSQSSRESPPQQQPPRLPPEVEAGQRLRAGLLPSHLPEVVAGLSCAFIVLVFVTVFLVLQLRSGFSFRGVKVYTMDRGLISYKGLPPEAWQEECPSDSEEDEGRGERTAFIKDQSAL
N-terminal Xaa-Pro-Lys N-methyltransferase 1 (Homo sapiens), sequence (Q9BV86 whole entry, looked up): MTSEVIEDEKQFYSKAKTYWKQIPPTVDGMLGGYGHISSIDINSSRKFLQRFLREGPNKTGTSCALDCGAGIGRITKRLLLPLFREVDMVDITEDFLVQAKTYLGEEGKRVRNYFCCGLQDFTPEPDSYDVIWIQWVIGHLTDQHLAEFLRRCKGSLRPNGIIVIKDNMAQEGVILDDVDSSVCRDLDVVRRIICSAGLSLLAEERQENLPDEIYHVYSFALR

Row | SMILES | Potency [1] | Potency [2] | Potency [3] | Potency [4] | Potency [5] | Potency [6] | Potency [7] | Potency [8] | Potency [9] | Potency [10] | Potency [11] | Potency [12] | Potency (Furin (Homo sapiens)) | Potency [13] | Potency [14] | Potency [15]
1 | Nc1[nH]c(=O)ncc1F | inactive | inactive | inactive | inactive | inactive | inactive | inactive | inactive | inactive | inactive | – | – | – | – | – | –
2 | Nc1nc(=S)c2[nH]cnc2[nH]1 | 3.29 µM (active) and 2.93 µM (active) | 1.17 µM (active) and 737 nM (active) | inactive | inactive | 1.04 µM (active) and 928 nM (active) | 13.1 µM (active) | – | 928 nM (active) and 414 nM (active) | 4.18 µM (active) and 3.72 µM (active) | inactive | 5.22 µM (active) | 7.37 µM (active) and 2.93 µM (active) | inactive | inactive | – | –
3 | CCC(=O)O[C@]1(C(=O)SCF)[C@H](C)C[C@H]2[C@@H]3C[C@H](F)C4=CC(=O)C=C[C@]4(C)[C@@]3(F)[C@@H](O)C[C@@]21C | inactive | inactive | inactive | inactive | – | – | – | inactive | inactive | inactive | – | inactive | – | – | – | –
4 | CC(C(=O)O)c1ccc2c(c1)CC(=O)c1ccccc1S2 (centres undefined) | – | – | – | inactive | inactive | inactive | inactive | inactive | inactive | inactive | inactive | inactive | – | – | inactive | –
5 | COc1cc([C@@H]2c3cc4c(cc3[C@H](O)[C@H]3COC(=O)[C@H]23)OCO4)cc(OC)c1OC | 0.0522 µM (active) | 0.0737 µM (active) | 32.9 nM (active) | inactive | 0.0737 µM (active) | inactive | inactive | – | inactive | inactive | – | 0.0414 µM (active) | – | – | – | –
6 | S=P(N1CC1)(N1CC1)N1CC1 | – | 4.14 µM (active) | inactive | inactive | inactive | inactive | inactive | inactive | – | inactive | inactive | inactive | – | – | – | –
7 | COC(=O)Nc1nc2ccc(S(=O)c3ccccc3)cc2[nH]1 (centres undefined) | 2.08 µM (active) | 1.04 µM (active) | 1310 nM (active) | inactive | 2.93 µM (active) | inactive | inactive | 2.33 µM (active) | 2.96 µM (active) | inactive | – | 1.47 µM (active) | – | – | – | –
8 | COc1cc2nc(N3CCCN(C)CC3)nc(NC3CCN(Cc4ccccc4)CC3)c2cc1OC | 20.8 µM (active) | 11.7 µM (active) | inactive | inactive | – | – | 0.147 µM (active) | 18.5 µM (active) | 8.33 µM (active) | 27.1 µM (active) | 0.928 µM (active) | – | – | 21.2 µM (active) | – | inactive
9 | CCCCOc1ccc(CC(=O)NO)cc1 | – | – | inactive | inactive | inactive | – | – | inactive | inactive | inactive | inactive | inactive | – | – | – | –
10 | CS(=O)(=O)c1ccc([C@@H](O)[C@@H](CO)NC(=O)C(Cl)Cl)cc1 | inactive | inactive | – | inactive | inactive | inactive | inactive | inactive | inactive | inactive | inactive | – | – | – | – | –
11 | CN(C)c1ccc(C(=C2C=CC(=[N+](C)C)C=C2)c2ccc(N(C)C)cc2)cc1 | 1.17 µM (active) | 0.928 µM (active) | 827 nM (active) | 1.04 µM (active) | 1.85 µM (active) | 1.47 µM (active) | 1.17 µM (active) | 3.69 µM (active) | 1.32 µM (active) | inactive | 1.17 µM (active) | 1.31 µM (active) | – | – | – | –
12 | O=C(NCC1CN(c2ccc(N3CCOCC3=O)cc2)C(=O)O1)c1ccc(Cl)s1 (centres undefined) | – | 2.61 µM (active) | – | inactive | inactive | inactive | inactive | – | inactive | inactive | inactive | – | – | – | inactive | –
13 | COc1nc(N)nc2c1ncn2[C@@H]1O[C@H](CO)[C@@H](O)[C@@H]1O | 18.5 µM (active) | 3.69 µM (active) | – | inactive | inactive | – | – | inactive | inactive | inactive | inactive | inactive | – | – | – | –
14 | CNCC[C@H](Oc1cccc2ccccc12)c1cccs1 | inactive | 7.37 µM (active) | 26100 nM (active) | inactive | inactive | inactive | inactive | – | – | inactive | inactive | inactive | – | – | – | –
15 | Nc1nc(F)nc2c1ncn2[C@@H]1O[C@H](CO)[C@@H](O)[C@@H]1O | 14.7 µM (active) and 414 nM (active) | 18.5 µM (active) and 737 nM (active) | 737 nM (active) and 827 nM (active) | inactive | 1.47 µM (active) | – | – | 0.414 µM (active) | – | inactive | 1.65 µM (active) | 928 nM (active) and 1.17 µM (active) | – | – | inactive | –
16 | CN1CCCC(n2nc(Cc3ccc(Cl)cc3)c3ccccc3c2=O)CC1 (centres undefined) | 23.3 µM (active) | 26.1 µM (active) | inactive | inactive | inactive | – | inactive | – | 20.9 µM (active) | inactive | – | inactive | – | – | – | –
17 | CNNCc1ccc(C(=O)NC(C)C)cc1 | inactive | – | inactive | inactive | inactive | – | inactive | inactive | inactive | inactive | inactive | inactive | – | – | – | –
18 | Cc1cccc(N(C)C(=S)Oc2ccc3ccccc3c2)c1 | inactive | – | – | inactive | – | inactive | inactive | inactive | inactive | inactive | inactive | inactive | – | – | – | –
